Screening results: PubChem, National Center for Advancing Translational Sciences (NCATS)
In the library only some 6.5% were active in any assay of this set; here they are far more common.
HCMV antiviral: inhibitors of human cytomegalovirus. activity change, negative = inhibition, % at 57.5 µM. 4.5% of 410,000 active. HFF cells, HCMV-luciferase reporter, 72 h; hits give low values; in the data active means activity change below about -60%; inconclusive means no clear call, values can overlap the other calls; inactive means above about -39%
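Compounds were evaluated in HFFs infected with an HCMV luciferase reporter virus (MOI 1 PFU/cell). Luciferase in lysates collected 72 h post infection served as the replication measure.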
Vaccinia mCherry: vaccinia inhibition (mCherry reporter). Vaccinia virus mCherry reporter infection, fluorescence. Potency, µM (doses to about 36.5 µM), actives largely listed as inhibitors. 0.63% of 310,000 active. AID 720579; calls by dose curve; tested in A549 cells; further: nearly all actives have a fitted effect of over 35% in size
FMDV antiviral: blocks foot and mouth disease virus | FMDV antiviral cell-based qHTS | Potency, µM (series often up to 57.9 µM), actives largely listed as inhibitors | 1.2% of 410,000 active | AID 1159524; calls by dose curve; tested in HEK293T cells; further: read-out not given here; nearly all actives have a fitted effect of over 45% in size
Marburg entry inh: Marburg virus entry inhibition; Marburg virus pseudotyped entry inhibition, cell reporter; Potency, µM (series often up to 37.8 µM), most hits filed as inhibitors; 1.8% of 300,000 active; AID 540276; calls by dose curve; tested in HEK293 cells
LASV entry inh: inhibitors of Lassa virus binding or cell entry. 1.2% of 300,000 active. AID 540256. Lassa virus pseudotype entry inhibition, cell reporter. Potency, µM (top dose mostly 37.9 µM), usual class: inhibitors; calls by dose curve; tested in HEK293 cells; further: nearly all actives have a fitted effect of over 50% in size
Vaccinia Venus: inhibitors of vaccinia virus (Venus reporter); Vaccinia virus Venus reporter expression, fluorescence; Potency, µM (series often up to 36.5 µM), usual class: inhibitors; 0.46% of 330,000 active; calls by dose curve; tested in A549 cells; further: nearly all actives have a fitted effect of over 30% in size
Each line names hits and unclear results; the compound was inactive in the other large screens.

COc1cccc2sc(N3CCN(C(=O)CCS(=O)(=O)c4ccc(F)cc4)CC3)nc12	HCMV antiviral -88, FMDV antiviral 20µM, LASV entry inh inconclusive (no result: Marburg entry inh)
COc1cc(C=NNc2ncnc3c2cnn3C(C)C)ccc1O	LASV entry inh 12.5µM (no result: HCMV antiviral, Vaccinia mCherry, FMDV antiviral, Marburg entry inh, Vaccinia Venus)
CC(C)C(=O)N1CCC1(C)C(=O)Nc1ccc(-n2cncn2)cc1 (stereo not given)	none (no result: Marburg entry inh, LASV entry inh)
N#Cc1nc(Nc2cc(F)cc(F)c2)c2ncn(CC(F)F)c2n1	none (no result: Vaccinia mCherry, Marburg entry inh, LASV entry inh, Vaccinia Venus)
O=[N+]([O-])c1cccc(-c2nc(-c3cccs3)c(-c3cccs3)[nH]2)c1	FMDV antiviral inconclusive, Marburg entry inh inconclusive, Vaccinia Venus inconclusive
FC(F)(F)c1ccc(CN2C[C@@H]3C(c4ccc(Cl)nc4)C4(c5ccccc5)CC3(C4)[C@H]2c2ccccc2)cc1 (stereo not given in full)	HCMV antiviral -65, Vaccinia mCherry inconclusive, Vaccinia Venus inconclusive (no result: Marburg entry inh, LASV entry inh)
C=C(C)C(=O)C=CCCCC=CC(=O)OCC	none (no result: HCMV antiviral, Vaccinia mCherry, FMDV antiviral, LASV entry inh, Vaccinia Venus)
Nc1nc(-c2ccccn2)nc(N)c1Cc1c(F)cccc1Cl	HCMV antiviral -96, Vaccinia mCherry inconclusive, Marburg entry inh inconclusive, LASV entry inh inconclusive
CC(C)n1c(-c2ccco2)csc1=Nc1cccnc1	HCMV antiviral -79.5, Vaccinia mCherry inconclusive, FMDV antiviral 25.1µM
Clc1cccc(Cl)c1Cn1cnc(=NCc2ccco2)c2[nH]cnc21	HCMV antiviral -71.0, Marburg entry inh inconclusive (no result: Vaccinia mCherry, Vaccinia Venus)
COc1ccc(Oc2cnc3ccccc3n2)cc1	HCMV antiviral -63
COc1ccc(/C=N/Nc2ccc(C(=O)O)cc2)cc1Br	FMDV antiviral 22.4µM, Marburg entry inh 3.16µM, LASV entry inh inconclusive
O=C(NCCN1CCOCC1)c1cnn(-c2nccc(-c3cc4ccccc4o3)n2)c1C1CC1	none (no result: HCMV antiviral, Marburg entry inh, LASV entry inh)
Nc1nonc1-n1nnc(C(=O)N/N=C/c2cc(Br)cs2)c1-c1ccccc1	HCMV antiviral -69, Marburg entry inh 5.6µM
O=C(O)c1cccc2c(/C=N/Nc3ccccn3)c[nH]c12	none (no result: HCMV antiviral, Vaccinia mCherry, Marburg entry inh, LASV entry inh, Vaccinia Venus)
COc1ccc2[nH]c(=O)c3c(c2c1)OC(C)(C)C=C3	HCMV antiviral -96, Vaccinia mCherry 13µM, Vaccinia Venus 11µM
COc1cc(CNCc2cc3ccc(F)cc3nc2N2CCOCC2)cc(OC)c1OC	none (no result: HCMV antiviral, Marburg entry inh, LASV entry inh)
O=C(C[n+]1ccc(/C=N/O)cc1)N(Cc1ccccc1)Cc1ccccc1	HCMV antiviral -68
Cc1cccc(C2c3[nH]c4ccccc4c3CCN2C(=O)c2noc3c2CCCC3)n1 (stereo not given)	none (no result: Vaccinia mCherry, Marburg entry inh, LASV entry inh, Vaccinia Venus)
COC(=O)c1cccc(NC(=O)CSc2nc3cccnc3n2C)c1	HCMV antiviral inconclusive, FMDV antiviral 15.8µM, Marburg entry inh inconclusive, Vaccinia Venus inconclusive
O=C(C1CCN(Cc2ccccc2O)CC1)N1CCN(Cc2ccc3c(c2)OCO3)CC1	HCMV antiviral -65, Marburg entry inh inconclusive
O=C(Nc1ccccc1)c1cccc(-c2nnc(-c3ccccc3)o2)c1	none (no result: Vaccinia mCherry)
Nc1nc(N)c2snnc2n1	none (no result: HCMV antiviral, FMDV antiviral, Marburg entry inh, LASV entry inh)
Cc1cc(C)c2cc(C#N)c(NCCNC(=O)c3ccncc3)nc2c1	none (no result: Marburg entry inh, LASV entry inh)
Cc1cccc(COC[C@H](Cc2ccccc2)N2CCN(C(=O)c3ccc(Cl)c(Cl)c3)CCC2=O)c1	none (no result: Marburg entry inh, LASV entry inh)
c1ccc(CCNc2ccc3c(c2)Cc2ccccc2-3)nc1	Vaccinia mCherry inconclusive, Marburg entry inh 1µM, LASV entry inh inconclusive
COc1ccc(CCNC(=O)CSc2ccccc2)cc1OC	none
CC[C@H]1C(=O)OC[C@@H]1Cc1cncn1C	none (no result: HCMV antiviral, Vaccinia mCherry, FMDV antiviral, LASV entry inh, Vaccinia Venus)
CC(C)(C)OC(=O)N1CCCC(C(=O)Nc2ccc(C(=O)NCCc3ccccc3)cc2)C1 (stereo not given)	Marburg entry inh inconclusive (no result: LASV entry inh)
Cc1c(-c2nsc(NC(=O)c3ccc(Cl)cc3)n2)nnn1-c1ccc(C(C)C)cc1	HCMV antiviral -78.8 (no result: Marburg entry inh)
CS(=O)(=O)N(CC(=O)N1CCN(c2cccc(Cl)c2)CC1)C1CCCCC1	Vaccinia mCherry inconclusive, FMDV antiviral inconclusive
O=C(c1ccc2c(c1)OCO2)N(Cc1cc2cc3c(cc2nc1N1CCOCC1)CCC3)CC1CCCO1 (stereo not given)	none (no result: HCMV antiviral, Marburg entry inh, LASV entry inh)
CC(=O)c1cccc(-c2ccnc3c2CC(C(=O)Nc2ccc(C(C)C)cc2)O3)c1 (stereo not given)	HCMV antiviral -82.3 (no result: Marburg entry inh, LASV entry inh)
Cc1ccc(S(=O)(=O)N2CCc3ccccc3C2)cc1	none (no result: Vaccinia mCherry, Marburg entry inh, LASV entry inh, Vaccinia Venus)
C=CCNC(=S)Nc1ccccc1	none (no result: FMDV antiviral)
